The record followed here is PubChem BioAssay AID624273 (Broad Institute, 2012).

Hit rate of the full screen: of about 1,000 compounds, about 230 (23%) were called active. About 1% were inconclusive and are not listed. The list shows a part of the results. Entries with a potency or affinity are not part of this list. A number with no mark means an inactive call. The rule behind the calls is not given here.

The target in this assay is Long-chain-fatty-acid--AMP ligase FadD28 (Mycobacterium tuberculosis (strain ATCC 25618 / H37Rv)) (UniProt P9WQ59). As to the kind of experiment: inhibitors of FadD28 bisubstrate probe binding, dose response, biochemical, fluorescence polarization, cherry-pick (AID 624273). The following applies: series mostly up to 50 µM; activity change, negative = inhibition: at the top concentration. Background: Polarisation of emitted light reports the rotation of a fluorescent probe.
Chain of Long-chain-fatty-acid--AMP ligase FadD28 (Mycobacterium tuberculosis (strain ATCC 25618 / H37Rv)) (P9WQ59 whole entry, looked up): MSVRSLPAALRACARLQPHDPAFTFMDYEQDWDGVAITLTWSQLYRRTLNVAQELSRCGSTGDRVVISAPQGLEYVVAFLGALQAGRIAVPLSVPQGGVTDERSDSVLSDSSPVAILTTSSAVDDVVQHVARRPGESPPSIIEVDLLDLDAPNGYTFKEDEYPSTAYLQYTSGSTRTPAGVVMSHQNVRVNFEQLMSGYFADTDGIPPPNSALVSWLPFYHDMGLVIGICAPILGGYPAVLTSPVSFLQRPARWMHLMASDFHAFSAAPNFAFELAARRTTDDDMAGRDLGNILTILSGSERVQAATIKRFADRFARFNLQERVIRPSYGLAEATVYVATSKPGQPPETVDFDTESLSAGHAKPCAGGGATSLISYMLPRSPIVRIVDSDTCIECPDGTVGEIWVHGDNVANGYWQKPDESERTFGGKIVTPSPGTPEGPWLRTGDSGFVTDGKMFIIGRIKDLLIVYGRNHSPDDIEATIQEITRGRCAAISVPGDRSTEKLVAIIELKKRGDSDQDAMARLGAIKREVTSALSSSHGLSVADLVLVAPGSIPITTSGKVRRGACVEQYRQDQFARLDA
For `COC(=O)[C@]1(Cc2ccccc2)N[C@H](CN(C)S(=O)(=O)c2ccc(-c3ccccc3)cc2)[C@@H]2C(=O)N(C)C(=O)[C@@H]21`, the “activity change, negative = inhibition” value was -27.4%. For `COc1cccc(CN(C)C(=O)CC2C(=O)NCCN2C2Cc3ccccc3C2)c1` (stereo unspecified) the value was 1.96%; for `COc1cc(/C=C/c2ccc3cccc(O)c3n2)cc(OC)c1OC`, -5.24%; for `Cc1ccn2c(Nc3ccccc3C)c(-c3ccccn3)nc2c1`, -4.56%. In the case of `Cc1nn(Cc2ccc(F)cc2)c2sc(C(=O)Nc3ccccc3N3CCOCC3)cc12`, the “activity change, negative = inhibition” value is -3.07%. Take `O=C1CCCC(=NNC(=O)c2cc3ccccc3cc2O)C1`: the “activity change, negative = inhibition” value is 3.46%. For the compound `O=C(O)CCC(=O)Nc1ccc(C(=O)OCC(=O)c2ccc(Cl)cc2)cc1`, the “activity change, negative = inhibition” value is -18.5%.

Turning to `Cn1nc(CC(=O)NC2CCCCCCCCCCC2)c2ccccc2c1=O`, the “activity change, negative = inhibition” value was -3.2%. For `O=C(Nc1cccc([N+](=O)[O-])c1)NC1CCCCCCC1` the value was -11.6%; for `FC(F)Sc1ccc(NC(=S)NCc2ccccc2)cc1`, -12.6%; for `O=C(COC(=O)c1nc(Cl)ccc1Cl)NCc1ccccc1`, -10.5%. As for `CCCC(C(=O)NCCC(C)C)N(Cc1ccccc1)C(=O)c1snc(C(N)=O)c1N` (stereo unspecified), the “activity change, negative = inhibition” value is -8.21%. On to `O=S(=O)(CCN1CCN(c2ccccc2O)CC1)c1cc(Cl)ccc1Cl`, for which the “activity change, negative = inhibition” value was -5.55%.

With `COc1ccc(NC(=O)Nc2ccc3c(c2)C(=O)N([C@@H](C)CO)C[C@@H](C)[C@@H](CN(C)S(=O)(=O)c2cccs2)O3)cc1`, the “activity change, negative = inhibition” value is -15.6%. As to `O=C(NN=Cc1ccc(N(CCCl)CCCl)cc1)c1cccnc1`, the “activity change, negative = inhibition” value was -10.7%. For `CCN(CC)c1ccc(NC(=O)Nc2ccc(C(C)=O)cc2)cc1` the value was -9.89%; for `COc1ccc(Cl)cc1C(=O)Nn1c(-c2cccs2)nc2ccccc2c1=O`, -10.4%; for `O=C(Nc1ccc(F)cc1F)NC1CCCCCCC1`, -10.6%. For `CCOc1ccc(N=C2SC(C(=O)Nc3ccccc3C#N)C(N)=C2C(=O)Nc2ccc(Cl)cc2)cc1` (stereo unspecified) the value was -2.7%. For `CCOc1ccc(NC(=O)Cn2sc3nc(C)cc(C)c3c2=O)cc1` the value was 1.98%; for `c1ccc(-c2cc(-c3ccccc3)on2)cc1`, -4.78%; for `CCCCC(=O)Nc1cc([N+](=O)[O-])ccc1Cl`, -3.25%. As for `N#Cc1ccc(NCCc2ccccn2)c([N+](=O)[O-])c1`, the “activity change, negative = inhibition” value was -4.35%. For `CCS(=O)(=O)c1ncc(Cl)c(C(=O)Nc2ccc(S(=O)(=O)N3CCC(C)CC3)cc2)n1` the value was -3.68%; for `CC12CCC(C(=O)NCCCn3ccnc3)(OC1=O)C2(C)C` (stereo unspecified), 0.92%; for `c1ccc2cc(OCCCn3ccnc3)ccc2c1`, 4.08%. Consider `Cc1nn(CC(=O)NCc2ccco2)c(C)c1[N+](=O)[O-]`, for which the “activity change, negative = inhibition” value is -5.9%.

As to `CC(C)(C)c1ccc(Cn2nnc3c(=O)[nH]c(C4CCCN(C(=O)c5cccs5)C4)nc32)cc1` (stereo unspecified), the “activity change, negative = inhibition” value was 1.02%. In the case of `COc1ccc(N=C2NC(=O)/C(=C\C=C\c3ccco3)S2)cc1`, the “activity change, negative = inhibition” value is -9.1%. Regarding `CCN(C(=O)c1cc(OC)c(OC)c(OC)c1)C1CCCCC1`, the “activity change, negative = inhibition” value is -8.5%. The figure for `CCc1cccc2c(C(=O)COC(=O)[C@@H]3CC(O)CN3S(=O)(=O)c3ccccc3[N+](=O)[O-])c[nH]c12` (stereo partly specified) is -1.47%. For the compound `COc1ccc(C(C)=O)cc1COC(=O)c1cnc(C)cn1`, the “activity change, negative = inhibition” value was -0.706%. `CCc1cccc2c(C(=O)COC(=O)c3ccccc3)c[nH]c12`: the “activity change, negative = inhibition” value was -7.51%.

As for `O=C(c1cc2cc(Br)ccc2oc1=O)N1CCCC1`, the “activity change, negative = inhibition” value was -5.4%.

In the case of `CC(C)CCOc1ccc(C(=O)N2CCCC2C(=O)O)cc1` (stereo unspecified), the “activity change, negative = inhibition” value was -7.21%.

As for `C[C@@H]1CN([C@H](C)CO)C(=O)c2cc(NC(=O)Nc3ccc(C(F)(F)F)cc3)ccc2O[C@H]1CN(C)S(=O)(=O)c1cccs1`, the “activity change, negative = inhibition” value is -6.05%. On to `Cc1ccc(S(=O)(=O)Nc2ccc(O)c3ccccc23)c(C)c1`, for which the “activity change, negative = inhibition” value was -15.6%. Regarding `Cc1noc(/C=C/N(C)C)c1S(=O)(=O)N1CCCC(C(=O)NC2CCCCC2C)C1` (stereo unspecified), the “activity change, negative = inhibition” value is -7.62%. For `CCOC(=O)c1cccc(P(=O)(C(C)(C)C)C(C)(C)C)c1` the value was 1.89%; for `C=CC(COCc1ccccc1)N(C(=O)OC(C)(C)C)S(=O)(=O)c1ccccc1Br` (stereo unspecified), 0.184%. In the case of `C=CCC12C=C(OC)C(=O)OC(OC)(C1O)[C@H](c1ccc3c(c1)OCO3)[C@H]2C` (stereo partly specified), the “activity change, negative = inhibition” value is -8.23%. The figure for `CCC1(CC)NC(=O)N(CC(=O)Nc2ccc(OCc3ccccc3)cc2)C1=O` is -6.91%; for `Cc1ccc(S(=O)(=O)NCC(=O)OCC(=O)N2CCN(C(=O)c3ccco3)CC2)cc1C` it is -6.55%. The figure for `CCc1cc(C(=O)O)c(NC(=O)C(c2ccccc2)c2ccccc2)s1` is -0.982%; for `CN1c2ccsc2C(O)=C(C(=S)Nc2ccc(F)c(Cl)c2)S1(=O)=O` it is -7.32%.

Consider `CC1(C)Cc2ccccc2C(=NCCCC(=O)O)N1`, for which the “activity change, negative = inhibition” value was -2.17%. For `Oc1c(Cl)cc(Cl)cc1/C=N/NC(=S)NC1CC2C=CC1C2` (stereo unspecified) the value was -13.8%.

Turning to `CCCSc1ncc(Cl)c(C(=O)Nc2ccc(S(=O)(=O)N3CC(C)OC(C)C3)cc2)n1` (stereo unspecified), the “activity change, negative = inhibition” value was -0.797%. The figure for `C=CCC[C@@H](Cc1ccc(F)cc1)C(=O)OC[C@@H](NC(=O)[C@@H](CC=C)CC(=O)N(CCO)Cc1ccccc1)c1ccccc1` is 2.84%; for `O=C(Nc1ccccc1F)NC1CCCCCCC1` it is -18.2%. For `COC(=O)CN(c1ccc(OC)cc1)S(=O)(=O)c1ccc(OC)c(OC)c1` the value was 0.952%; for `COC(=O)C1=C(c2ccc3ccccc3c2)C[C@@H]2CC[C@H]1N2C(=O)N1CCC(O)CC1`, -1.57%.

`N=c1c(C(=O)NCc2ccco2)cc2c(=O)n3ccccc3nc2n1Cc1ccccc1`: the “activity change, negative = inhibition” value is -1.35%. For `COC(=O)CCC(=O)N1CCCC(CO)(Cc2ccccc2F)C1` (stereo unspecified) the value was -0.525%; for `O=C(O)C1Sc2[nH]c(=O)sc2C2c3ccc(O)cc3OC(=O)C12` (stereo unspecified), -16.8%. Consider `O=C(NC(NC(=S)Nc1c(Cl)cccc1Cl)C(Cl)(Cl)Cl)OCc1ccccc1` (stereo unspecified), for which the “activity change, negative = inhibition” value is 8.05%.
